Results reported in the supplement of paper PMC7411054.
Counter-ions that a name gives are not always drawn.

The molecules below were run on HepG2-GM130-SQSTM1 (assay: lowest phenotypically active concentration; higher = less potent). Conditions: treatment time: 24 h.
Outline: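 After 24 h at 0.3, 1, 3 or 9 µM, with four wells per treatment, fifteen gene-edited A549, HepG2 and WPMY1 reporter lines carrying BFP, GFP and RFP/FusionRed were imaged live. Each well's live-cell features were expressed relative to solvent control wells. Deviation required ≥3 of 4 wells past the 95th percentile of control Euclidean distances, and reproducibility a median replicate Pearson correlation over the 95th percentile of non-replicates. Phenotypic activity rested on both.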

Lowest phenotypically active concentration, 9 µM:
c1ccc2c(c1)Cc1c(Nc3ccc4c(c3)OCCO4)n[nH]c1-2
N#Cc1c(C2CCNCC2)cc(-c2c(O)cccc2OCC2CC2)nc1N
COc1cc(N2CCC(N3CCN(C)CC3)CC2)ccc1Nc1ncnc(Nc2ccccc2S(=O)(=O)C(C)C)n1

Lowest phenotypically active concentration, ≤ 0.3 µM:
Nc1nc(Cl)nc2c1ncn2[C@@H]1O[C@H](CO)[C@@H](O)[C@@H]1F [clofarabine]
Cc1nc(Nc2ncc(C(=O)Nc3c(C)cccc3Cl)s2)cc(N2CCN(CCO)CC2)n1 [dasatinib]
O=C(NCc1cccc(O)c1)Nc1nc(-c2ccncc2)cs1 [RKI 1447 dihydrochloride]
CC(C)n1nc(-c2cc3cc(O)ccc3[nH]2)c2c(N)ncnc21
COc1ccc(-c2ccc3ncc4c(c3c2)n(-c2ccc(N3CCNCC3)c(C(F)(F)F)c2)c(=O)n4C)cn1
CC(C)(C)c1cnc(CSc2cnc(NC(=O)C3CCNCC3)s2)o1
O=C(O)c1ccc(Nc2ncc3c(n2)-c2ccc(Cl)cc2C(c2c(F)cccc2F)=NC3)cc1
CCC(=O)N1CCN(c2ccc(-n3c(=O)ccc4cnc5ccc(-c6cnc7ccccc7c6)cc5c43)cc2C(F)(F)F)CC1 [Torin 1]
COc1cc2c(NC3CCN(C(C)C)CC3)nc(N3CCC(F)(F)CC3)nc2cc1OCCCN1CCCC1
CC(=O)c1c(C)c2cnc(Nc3ccc(N4CCNCC4)cn3)nc2n(C2CCCC2)c1=O
CO[C@H]1C=CC=C(C)C(=O)NC2=CC(=O)C(NCCN(C)C)=C(C[C@@H](C)C[C@H](OC)[C@H](O)[C@@H](C)C=C(C)[C@@H]1OC(N)=O)C2=O [17-DMAG hydrochloride]
NC(=O)Nc1cc(-c2cccc(F)c2)sc1C(=O)N[C@H]1CCCNC1 [AZD 7762 hydrochloride]
Cc1c[nH]c2nccc(Oc3c(F)cc(Nc4cc(Cl)nc(N)n4)cc3F)c12
CON(C)C(=O)N1N=C(c2cc(F)ccc2F)S[C@@]1(CCCN)c1ccccc1 [ARRY 520 trifluoroacetate]
CC[C@H](CO)Nc1nc(NCc2ccc(-c3ccccn3)cc2)c2ncn(C(C)C)c2n1
Oc1cccc(-c2nc(N3CCOCC3)c3oc4ncccc4c3n2)c1 [PI 103 hydrochloride]
COc1cccc(-c2cc(F)ccc2[C@H]2Cc3nc(N)nc(C)c3C(=O)N2)n1
COc1cc(C(=O)NC2CCN(C)CC2)c(F)cc1Nc1ncc2c(n1)N(C1CCCC1)CC(F)(F)C(=O)N2C [TAK 960 hydrochloride]
CC[C@]1(O)C[C@@H]2CN(CCc3c([nH]c4ccccc34)[C@@](C(=O)OC)(c3cc4c(cc3OC)N(C=O)[C@H]3[C@@](O)(C(=O)OC)[C@H](OC(C)=O)[C@]5(CC)C=CCN6CC[C@]43[C@@H]65)C2)C1 [vincristine]
Fc1ccccc1CNCc1ccc(-c2ccnc3[nH]ccc23)cc1 [OXA 06 dihydrochloride]
C[C@H]1COCCN1c1cc(C2(S(=O)(=O)C3CC3)CC2)nc(-c2ccc(NC(=S)NCCO)cc2)n1

Lowest phenotypically active concentration, 3 µM:
COc1ccc(S(=O)(=O)N(C(C)=O)c2ccccc2/C=C/c2cc[n+]([O-])cc2)cc1
CC(C)(C)Nc1nc(Nc2ccc(C(N)=O)cc2)cc(N)c1C#N
Nc1cccc(-c2cc3c(Oc4cccc(O)c4)ncnc3[nH]2)c1
CN1c2ccccc2C(=O)N2CCc3c([nH]c4ccccc34)[C@H]21 [Evodiamine]
Cc1noc(C)c1-c1cc(O)cc(C(O)c2ccccc2)c1 (centres undefined)
O=C(Nc1ccc(-c2ccnc(Nc3ccc(N4CCOCC4)cc3)n2)cc1)[C@@H]1CCCN1
C[C@H]1[C@H]2CC[C@H]3[C@@H]4CC=C5C[C@@H](N(C)C)CC[C@]5(C)[C@H]4CC[C@]23CN1C [Conessine]
COc1cc(/C=C/c2ccc(OC)cc2OC)cc(OC)c1
COc1cc2c(cc1-c1c(C)noc1C)ncc1[nH]c(=O)n([C@H](C)c3ccccn3)c12 [I-BET 151 dihydrochloride]
OC[C@H]1O[C@@H](n2cnc3c(NCc4ccco4)ncnc32)[C@H](O)[C@@H]1O [Kinetin riboside]
C=CC(=O)Nc1cccc(Nc2nc(Nc3ccc(OCCOC)cc3)ncc2F)c1

Lowest phenotypically active concentration, 1 µM:
Cc1c(NC(=O)OC[C@@H]2COCCN2)cn2ncnc(Nc3ccc4c(cnn4Cc4cccc(F)c4)c3)c12
COc1c(Nc2cc(C)[nH]n2)nc(Sc2ccc(S(=O)(=O)Cc3cccc([N+](=O)[O-])c3F)cc2F)nc1N1CCOCC1 [Centrinone]
NC1(C(=O)N[C@@H](CCO)c2ccc(Cl)cc2)CCN(c2ncnc3[nH]ccc23)CC1
COc1cc2nc(-c3cc(F)ccc3O)nc(N[C@@H]3CNC[C@H]3C(C)(C)O)c2cc1OC
